Compound activity: PubChem, several laboratories
A selection: hits, their analogues and other compounds. The true share with any hit is near 4.5%.
ZTA counter = blocks Epstein-Barr virus ZTA, an EBNA-1 counter-screen | AID 2234 | inhibition, % at 11 µM | 0.15% of 320,000 active | P03206 | ZTA-DNA binding, fluorescence polarization; in the data active = inhibition above about 33%
EBNA-1 inh = blocks EBNA-1 binding to DNA | EBNA-1 DNA binding, fluorescence polarization | inhibition, % at 14.8 µM | 0.34% of 300,000 active; in the data active = inhibition above about 28%
TPT1 inh = C. albicans TPT1 enzyme inhibition | recombinant caTPT1, FP RNA substrate dephosphorylation | inhibition, % at 5 µM | 0.81% of 300,000 active;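 active = inhibition above the mean of all tested compounds plus 3 SD, set per screening campaign, cut at about 24% in these data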
dFosB activator = mouse delta FosB homodimer activation; P13346; AID 493131; purified delta FosB, TAMRA-CDK5 oligo fluorescence polarization; percent of positive-control signal above neutral wells; 0.99% of 340,000 active; activation, % at 25 µM;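 active = mean activation above about 17%, with every replicate also reaching it, limit read from the data, passing the limit was not always enough; inconclusive = only one of the two conditions met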
Target sequence (P13346 whole entry, looked up): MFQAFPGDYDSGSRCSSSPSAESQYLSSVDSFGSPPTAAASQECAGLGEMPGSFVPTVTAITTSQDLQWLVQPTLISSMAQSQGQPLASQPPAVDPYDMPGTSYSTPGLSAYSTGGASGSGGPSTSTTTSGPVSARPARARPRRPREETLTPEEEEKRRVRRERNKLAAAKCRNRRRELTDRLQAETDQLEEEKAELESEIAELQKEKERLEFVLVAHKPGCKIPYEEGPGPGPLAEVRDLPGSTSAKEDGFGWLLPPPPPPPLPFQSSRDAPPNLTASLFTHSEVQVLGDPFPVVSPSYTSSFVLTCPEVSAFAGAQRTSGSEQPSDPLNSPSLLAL
Rpn11 block = Rpn11 (human) deubiquitinase inhibition. human 26S proteasome, Ub4-pepOG fluorescence polarization; 20S core pre-blocked with epoxomicin. inhibition, % at 20 µM. 0.59% of 360,000 active. AID 588493;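 active = inhibition at 20 µM, scaled to each plate's controls, above about 33%, limit read from the data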
Target sequence (O00487 whole entry, looked up): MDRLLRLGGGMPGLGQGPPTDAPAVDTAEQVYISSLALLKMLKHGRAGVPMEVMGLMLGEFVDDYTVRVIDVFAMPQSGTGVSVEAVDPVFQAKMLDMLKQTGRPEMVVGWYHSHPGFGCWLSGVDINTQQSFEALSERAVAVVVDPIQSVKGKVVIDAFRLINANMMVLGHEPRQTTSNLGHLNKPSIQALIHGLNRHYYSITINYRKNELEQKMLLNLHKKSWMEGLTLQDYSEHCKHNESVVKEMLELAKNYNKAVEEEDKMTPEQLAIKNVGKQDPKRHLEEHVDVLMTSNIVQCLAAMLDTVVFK
GRIN3A LBD mod = modulators (binders) of human NR3A ligand-binding domain; 2.5% of 340,000 active; NR3A LBD differential scanning fluorimetry, Tm shift; 0% = protein alone, 100% = glycine-bound protein; Tm shift relative to glycine control, % at 25 µM;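 active = melting temperature shift of at least 10% of the positive control shift, at one fixed dose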
Each line names hits and unclear results; the compound was inactive in the other large screens.

CC[C@@H](C)[C@H](CNC)NC[C@@H](Cc1cccc2ccccc12)NCCc1cccc(C(F)(F)F)c1	dFosB activator 19
COc1ccc(NC(=O)Nc2nnc(-c3ccco3)s2)cc1	none
O=C(Cn1ccc(NC(=O)OCc2ccccc2)nc1=O)NCc1ccc2[nH]ccc2c1	none (no result: EBNA-1 inh, TPT1 inh)
COc1ccc(C2c3ccc4ccccc4c3Oc3ncn(CCN(C)C)c(=N)c32)cc1 (stereo unspecified)	none
COC(=O)Nc1nnc(CC(=O)Nc2ccccc2C)s1	none
O=C(Oc1ccc[nH]c1=O)c1ccccc1	none (no result: ZTA counter, EBNA-1 inh, TPT1 inh, dFosB activator, GRIN3A LBD mod)
COC(=O)CNc1nc(Cl)nc(Nc2ccc(C)cc2)n1	none
CCN(CC)c1ccc(NC(=O)Nc2ccccc2)cc1	none
CCOc1ccc(NC(=O)C2CCN(S(=O)(=O)c3ccc4c(c3)NC(=O)C(C)S4)CC2)cc1 (stereo unspecified)	none
CCCCC(=O)Nc1nnc(SCC(=O)NCC2CCCO2)s1 (stereo unspecified)	none
Cc1nc(NC(=O)C2CC2)sc1C(=O)Nc1cccc(Cl)c1	none (no result: ZTA counter, EBNA-1 inh, TPT1 inh)
N#Cc1c(NC(=O)c2ccccc2)sc2c1CCCCC2	none
CN1CCC(C)(C(=O)Nc2cccc(Oc3ccccc3)c2)C1 (stereo unspecified)	none (no result: ZTA counter, EBNA-1 inh, TPT1 inh, dFosB activator, GRIN3A LBD mod)
NC(=O)[C@@H]1CC2(CC(c3cccc(NC(=O)COc4ccc(Cl)cc4)c3)=NO2)CN1C(=O)COc1ccc(Cl)cc1 (stereo partly specified)	GRIN3A LBD mod 23
[O-][n+]1c2c(c3c4non(O)c4ccc31)CCCC2	none
O=C(Nc1cccnc1)c1cc2c(ccc3ccccc32)o1	Rpn11 block 62
Cc1ccc2nc(-c3ccc(NC(=O)CN(c4ccccc4C)S(C)(=O)=O)cc3)sc2c1	GRIN3A LBD mod 15.0
O=C(CCCn1cc([N+](=O)[O-])cn1)Nc1cccnc1	none
CCNC(=S)N1CCN(C(=O)C(Cc2ccccc2)NC(C)=O)CC1 (stereo unspecified)	none
Clc1cnc(Nc2cccnc2)c(Cl)c1	none
COc1cc(/C=N/NS(=O)(=O)c2ccc(C)cc2)ccc1OCc1cccc(C(=O)O)c1	none
CCCSc1nnc(NC(=O)c2ccco2)s1	none
CN(C)C1=C(Cl)C(=O)N(c2ccc(Cl)c(Cl)c2)C1=O	dFosB activator 24
COc1ccc(-c2csc(NC(=O)Nc3ccccc3)n2)cc1	GRIN3A LBD mod 26
Cc1ccc(CNC(=O)C(=O)NCC2CCCO2)cc1 (stereo unspecified)	GRIN3A LBD mod 16
CCCCCCC1CC(=O)NC(=O)N1 (stereo unspecified)	GRIN3A LBD mod 13.9
Cc1ccn2c(C(=O)CSc3ccccc3Cl)c(C)nc2c1	GRIN3A LBD mod 13.6
Cc1onc(-c2c(Cl)cccc2Cl)c1CO/N=C(\C#N)c1c(Cl)cccc1Cl	none
COc1ccc(NC(=O)N(C)C[C@H]2Oc3cc(Br)ccc3S(=O)(=O)N([C@H](C)CO)C[C@@H]2C)cc1	none (no result: ZTA counter, EBNA-1 inh, TPT1 inh, dFosB activator, GRIN3A LBD mod)
CCOP(=O)(OCC)/C(C#N)=C/c1ccc(-c2ccc(F)cc2F)o1	GRIN3A LBD mod 13
Cc1occc1C(=O)NNC(=O)Nc1ccc(Cl)c(Cl)c1	none
N#Cc1cccc(N=c2ssnc2Cl)c1	GRIN3A LBD mod 27 (no result: ZTA counter, EBNA-1 inh, TPT1 inh, Rpn11 block)
O=C(CCN1C(=O)S/C(=C\c2ccccc2)C1=O)Nc1ccc(S(=O)(=O)Nc2nccs2)cc1	none
O=C(N/N=C/c1cc2c(cc1Cl)OCO2)c1cc(-c2ccccc2)n[nH]1	GRIN3A LBD mod 32
CN(C(=O)c1ccc(NC(=O)C2CCCN(C(=O)OC(C)(C)C)C2)cc1)C1CC1 (stereo unspecified)	none (no result: ZTA counter, EBNA-1 inh, TPT1 inh)
CCN(C[C@H]1N[C@@](C)(C(=O)OC)[C@H]2C(=O)N(Cc3ccccc3)C(=O)[C@@H]12)C(=O)Nc1ccc(C)cc1	none (no result: ZTA counter, EBNA-1 inh, TPT1 inh)
O=C(Cn1c2ccccc2c(=O)c2cc([N+](=O)[O-])ccc21)Nc1ccccc1Cl	dFosB activator 62.8, GRIN3A LBD mod 17.6
COc1ccccc1NC(=S)NCCC(c1ccccc1)c1ccccc1	none
CC(=O)Nc1ccc(Nc2nc(-c3c(C)nc4ccccn34)cs2)cc1	GRIN3A LBD mod 13.5 (no result: dFosB activator)
COCCOc1cc(N2C(=O)CSCC2=O)c(Cl)cc1Cl	GRIN3A LBD mod 12
Cc1cc(C)c(OCC(=O)Nc2cccc(NC(=O)c3ccco3)c2)c(Br)c1	none
COc1ccc(C2CCc3cc4c(cc3C2=NO)OCO4)cc1OC (stereo unspecified)	none (no result: ZTA counter, EBNA-1 inh, TPT1 inh, dFosB activator, GRIN3A LBD mod)
Cc1cc(Nc2ccccc2)nn1C(=O)c1ccc([N+](=O)[O-])cc1	GRIN3A LBD mod 40
NC(COCc1ccccc1)c1csc(Nc2ccc(S(N)(=O)=O)cc2)n1 (stereo unspecified)	none (no result: ZTA counter, EBNA-1 inh, TPT1 inh, dFosB activator, GRIN3A LBD mod)
N#Cc1c(Cl)nsc1NC(=O)c1ccccc1	GRIN3A LBD mod 11
Cc1ccccc1/C=N/Nc1nc2ccccc2[nH]1	none
O=C(Nc1ccc2c(c1)oc1ccccc12)c1ccncc1	GRIN3A LBD mod 15
c1cncc(-c2nc3cc4ccccc4cc3[nH]2)c1	GRIN3A LBD mod 22
Fc1cc(F)c(C2SCCN2C(=S)Nc2cccc(C(F)(F)F)c2)c(F)c1 (stereo unspecified)	GRIN3A LBD mod 16
O=C(NCc1csc2ccc(Cl)cc12)Nc1ccccc1	GRIN3A LBD mod 23
O=C(Nc1ccccc1)c1ccc(-c2ccc(Br)cc2)o1	GRIN3A LBD mod 19
Cc1ccccc1N1CCN(Cc2ccc(Br)o2)CC1	none (no result: ZTA counter, EBNA-1 inh, TPT1 inh)
Oc1ccc(-c2nc3c4c(ncn3n2)-c2ccccc2CC42CCCC2)cc1	GRIN3A LBD mod 61
O=C(CNC(=O)c1ccccc1Br)N/N=C/c1cc(Br)ccc1O	dFosB activator 32
O=C1C=C(N2CCOCC2)CCC1	none
O=C(C1CCN(c2nnc(N3CCCC3=O)s2)CC1)N1CCN(c2cccc(C(F)(F)F)c2)CC1	GRIN3A LBD mod 16.9
CCN(C(=O)CN1CCCCC1C)c1c(N)n(Cc2ccccc2)c(=O)[nH]c1=O (stereo unspecified)	none (no result: EBNA-1 inh, TPT1 inh)
C(=N\Nc1nc2ccccc2[nH]1)/c1c[nH]c2ccccc12	dFosB activator inconclusive, GRIN3A LBD mod 15
CC(=O)Nc1ccc(CN2CCN(c3cccc(C(F)(F)F)c3)CC2)cc1	GRIN3A LBD mod 19.9
O=C(O)C1C2CCC(O2)C1C(=O)Nc1ccccc1Br (stereo unspecified)	none
CN(CC(=O)NCc1ccco1)S(=O)(=O)c1ccc2c(c1)c(=O)n(C)c(=O)n2C	none
O=C(Nc1nc(-c2ccccn2)cs1)c1ccc(Br)s1	GRIN3A LBD mod 26.1
O=c1c2cc3c(cc2[nH]c(=S)n1C1CCN(Cc2ccccc2)CC1)OCO3	none
CSc1cccc(NC(=O)C2CCCN(S(C)(=O)=O)C2)c1 (stereo unspecified)	none (no result: ZTA counter, EBNA-1 inh, TPT1 inh, dFosB activator, GRIN3A LBD mod)
Clc1ccc2c(c1)c1cc(Cl)ccc1n2CN1CCOCC1	GRIN3A LBD mod 10.7
CCN1CCN(c2ccc(S(=O)(=O)N3CCCCC3)cc2NC(=O)c2sccc2C)CC1	none
O=C(Nc1ccc2c(c1)oc1ccccc12)c1ccc2c(c1)OCO2	GRIN3A LBD mod 25.4
